From PubChem BioAssay (NCI)
This is part of a sample that, as a whole, favours compounds with a hit. Of some 79,000 tested, about 15% had one in any assay. Active and inactive are the calls of the source. No stated cut-off is given here; in the data, active means growth inhibition above about 70%; inactive means the rest.

Assays:
[1] = NCI Yeast Anticancer Drug Screen. Data for the rad50 strain (AID 155);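 further: 0% = growth of vehicle-only cultures of the same strain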; conditions: S. cerevisiae rad50 strain growth inhibition, active compounds read high
In short: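 Vehicle-treated cultures provide the reference for the growth inhibition reported for compound-exposed, repair-deficient yeast.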

[2] = NCI Yeast Anticancer Drug Screen. Data for the mec2-1 strain (AID 157); conditions: S. cerevisiae mec2-1 strain, active compounds read high
In short: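 Mutant yeast (mec2-1) grown with compound; growth inhibition relative to vehicle control reported.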

[3] = NCI Yeast Anticancer Drug Screen. Data for the sgs1 mgt1 strain (AID 161);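 further: 0% = growth of cultures given vehicle only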; conditions: S. cerevisiae sgs1 mgt1 strain, active compounds read high
In short: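 Yeast cells carrying a defined DNA-repair defect were exposed to test compounds. Growth inhibition was measured relative to vehicle-treated controls.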

[4] = NCI Yeast Anticancer Drug Screen. Data for the cln2 rad14 strain (AID 165);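 further: 0% = growth equal to vehicle treated cultures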; conditions: S. cerevisiae cln2 rad14 strain, active compounds read high
In short: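 Readout is yeast growth inhibition versus vehicle-treated controls, using a strain with cln2 and rad14 alterations exposed to compound.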

[5] = NCI Yeast Anticancer Drug Screen. Data for the bub3 strain (AID 167); conditions: S. cerevisiae bub3 mutant strain, active compounds read high
In short: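 Mutant yeast screening strain plus compound; vehicle-treated cultures serve as the 0% inhibition reference.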

[6] = NCI Yeast Anticancer Drug Screen. Data for the mlh1 rad18 strain (AID 175); conditions: S. cerevisiae mlh1 rad18 strain growth inhibition, active compounds read high
In short: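 Genetically defined yeast (DNA repair-deficient) exposed to compounds; growth inhibition determined relative to vehicle.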

[7] = at 5.0 µM (retest, dose inferred, filed as 0.5)
[8] = at 50.0 µM (retest, dose inferred, filed as 5.0)

Measured: growth inhibition

O=C1c2ccccc2C(=O)c2cc(O)ccc21
active: [1]; [8] 91% | [1]; at 50.0 µM 84.8% | [2]; [8] 77% | [3]; [8] 82% | [5]; [8] 84% | [5]; at 50.0 µM 80.3% | [6]; [8] 87% | [6]; at 50.0 µM 85%
inactive: [1]; [7] 34% | [2]; [7] -13% | [2]; at 50.0 µM 56.1% | [3]; [7] 2% | [3]; at 50.0 µM 69% | [4]; [7] 11% | [4]; [8] 54% | [4]; at 50.0 µM 64.4% | [5]; [7] 44% | [6]; [7] 15%

Nc1cc(Cl)ccc1C(=O)O
active: [1]; [8] 78% | [1]; at 50.0 µM 81.2% | [2]; at 50.0 µM 91.7% | [5]; at 50.0 µM 96.4%
inactive: [1]; [7] 34% | [2]; [7] 7% | [2]; [8] 32% | [3]; [7] 14% | [3]; [8] 39% | [3]; at 50.0 µM 49.8% | [4]; [7] -2% | [4]; [8] 30% | [4]; at 50.0 µM 42.7% | [5]; [7] 3% | [5]; [8] 50% | [6]; [7] 21% | [6]; [8] 59% | [6]; at 50.0 µM 50.2%

O=C(O)/C=C/C(=O)Nc1cccc2ccccc12
inactive: [1]; [7] 40% | [1]; [8] 40% | [1]; at 50.0 µM 6.35% | [2]; [7] 44% | [2]; [8] 49% | [2]; at 50.0 µM 35.9% | [3]; [7] 21% | [3]; at 50.0 µM 55.5% | [4]; [7] 39% | [4]; at 50.0 µM 2.25% | [5]; [7] 64% | [5]; at 50.0 µM 55% | [6]; [7] 26% | [6]; [8] 44% | [6]; at 50.0 µM 16.8%
active: [3]; [8] 100% | [4]; [8] 100% | [5]; [8] 100%

CCN(CC)c1ccc(NC(C(=O)c2ccccc2)c2ccc3c(c2)OCO3)cc1 (stereo not given)
inactive: [1]; [7] -23% | [1]; [8] -26% | [1]; at 50.0 µM 27.2% | [2]; [7] -3% | [2]; [8] 5% | [2]; at 50.0 µM 32.7% | [3]; [7] -23% | [3]; [8] 14% | [3]; at 50.0 µM 46.1% | [4]; [7] -1% | [4]; [8] -10% | [4]; at 50.0 µM -8.35% | [5]; [7] 3% | [5]; [8] 14% | [5]; at 50.0 µM 25.9% | [6]; [7] -4% | [6]; [8] 12% | [6]; at 50.0 µM 42.5%

CCC12C=CCN3CC[C@@]4(c5cc([C@@]6(C(=O)OC)C[C@@H]7CN(CCc8c6[nH]c6ccccc86)C[C@](O)(CC)C7)c(OC)cc5N(C)[C@H]4[C@@](O)(C(=O)OC)[C@@H]1OC(=O)CCCCCCCCCCCN1C(=O)C=CC1=O)[C@H]32 (stereo not given in full)
inactive: [1]; [7] 16% | [2]; [7] 42% | [3]; [7] 35% | [4]; [7] 16% | [5]; [7] -23% | [6]; [7] 32%
active: [1]; [8] 98% | [1]; at 50.0 µM 88.5% | [2]; [8] 99% | [2]; at 50.0 µM 92.4% | [3]; [8] 98% | [3]; at 50.0 µM 92.7% | [4]; [8] 95% | [4]; at 50.0 µM 90.5% | [5]; [8] 96% | [5]; at 50.0 µM 91% | [6]; [8] 98% | [6]; at 50.0 µM 91.5%

CCCCCCCCCCCCCCCCn1cc(C(O)CN(C)C)c2ccccc21 (stereo not given)
inactive: [1]; [7] -4% | [1]; at 50.0 µM 32.2% | [2]; [7] -1% | [3]; [7] -1% | [3]; at 50.0 µM 49.5% | [4]; [7] -3% | [5]; [7] -4% | [5]; at 50.0 µM 39.6% | [6]; [7] -2%
active: [1]; [8] 98% | [2]; [8] 99% | [2]; at 50.0 µM 99.1% | [3]; [8] 98% | [4]; [8] 89% | [4]; at 50.0 µM 98.3% | [5]; [8] 98% | [6]; [8] 98% | [6]; at 50.0 µM 94.9%

Cc1cccc(-c2nnc(-c3cccc(C)c3)o2)c1
inactive: [1]; [7] 39% | [1]; [8] 44% | [1]; at 50.0 µM 54.8% | [2]; [7] 30% | [2]; [8] 43% | [2]; at 50.0 µM 14.7% | [3]; [7] 19% | [3]; [8] 47% | [3]; at 50.0 µM 63.6% | [4]; [7] 53% | [4]; [8] 33% | [4]; at 50.0 µM 43.2% | [5]; [7] 54% | [5]; [8] 66% | [5]; at 50.0 µM 55% | [6]; [7] 32% | [6]; [8] 44% | [6]; at 50.0 µM 23.4%

Cc1ccc(NNC(=O)C(O)C(O)C(O)C(O)CO)cc1 (stereo not given)
inactive: [1]; at 50.0 µM -2.2% | [2]; at 50.0 µM 2.6% | [3]; at 50.0 µM 7.85% | [4]; at 50.0 µM 41.8% | [5]; at 50.0 µM 8.25% | [6]; at 50.0 µM 1.2%
active: [1]; [7] 98% | [1]; [8] 98% | [2]; [7] 99% | [2]; [8] 99% | [3]; [7] 99% | [3]; [8] 99% | [4]; [7] 99% | [4]; [8] 99% | [5]; [7] 98% | [5]; [8] 99% | [6]; [7] 99% | [6]; [8] 99%

Cn1c2nc(-[n+]3ccc4ccccc4c3)nc-2c([O-])n(C)c1=O
active: [1]; [8] 95% | [2]; [8] 96% | [3]; [8] 96% | [4]; [8] 84% | [5]; [8] 97% | [6]; [8] 98%
inactive: [1]; [7] 34% | [1]; at 50.0 µM -9.45% | [2]; [7] 12% | [2]; at 50.0 µM 3.55% | [3]; [7] 15% | [3]; at 50.0 µM -13.1% | [4]; [7] 3% | [4]; at 50.0 µM 49% | [5]; [7] 8% | [5]; at 50.0 µM 0.2% | [6]; [7] 12% | [6]; at 50.0 µM -3.35%

Cc1nc(Cl)nc(N)c1[N+](=O)[O-]
inactive: [1]; [7] 2% | [1]; [8] 44% | [1]; at 50.0 µM 53.8% | [2]; [7] 8% | [2]; [8] 55% | [2]; at 50.0 µM 44.1% | [3]; [7] 3% | [3]; [8] 30% | [3]; at 50.0 µM 24.8% | [4]; [7] -3% | [4]; [8] 19% | [4]; at 50.0 µM 10.8% | [5]; [7] -6% | [5]; [8] 31% | [5]; at 50.0 µM 22.9% | [6]; [7] 6% | [6]; [8] 41% | [6]; at 50.0 µM 45.1%
